This note sets out measurements from PubChem BioAssay (NCATS).

The structures appear in SMILES notation. Where “and” joins values, the source holds several entries; their conditions need not be identical. Identical values can stand only once. Records with an inconclusive call do not appear. Calls of active or inactive are those of the source. Unless noted, the call rests on the fitted dose curve; in most records, active means well fitted curve in the direction sought with a large enough effect; inconclusive means small, poorly fitted or top-dose-only effect, or another doubt; inactive means no such curve, though single readings can be large; an effect the other way counts as inactive or inconclusive.

Experiment [1] addresses Cytochrome P450 3A4 (Homo sapiens) (UniProt P08684). Put plainly: qHTS Assay for Inhibitors and Substrates of Cytochrome P450 3A4 (AID 884). Further: series mostly up to about 57 µM; on the % scale 0 is the no-effect control and ±100 the full control effect; nearly all actives have a fitted effect of over 50% in size. A digest of the protocol: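 20 nM human CYP3A4 with 25 uM Luciferin-PPXE (at KM) in 200 mM KPO4, preincubated 10 min with compound; NADPH regeneration started a 60 min RT reaction. Luciferin detected by luminescence, normalized to 57 uM ketoconazole as full inhibition.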
A general note: qHTS replaces the single test concentration by a dilution series.

Experiment [2] in a line: MultiTox-Fluor Cytotoxicity Assay - LYMP1-002 - Dead Cells (AID 960).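 Further: 0% = DMSO and 100% = tetraoctylammonium bromide; nearly all actives have a fitted effect of over 60% in size.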 A digest of the protocol:
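Human lymphoblastoid cells (LYMP1-002), 2500/well in complete medium, were exposed to compounds for 16 hr at 37 C. Dead-cell protease activity was read as bis-AAF-R110 fluorescence (Ex/Em 485/520), normalized to DMSO and 15 uM tetraoctylammonium bromide; AC50 from Hill fits.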

Experiment [3] in a line: Cell Viability - LYMP2-004 (AID 966).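 Further: plate controls were DMSO only for no effect and tetraoctylammonium bromide control for full effect; nearly all actives have a fitted effect of over 65% in size.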 A digest of the protocol: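 Human lymphoblastoid cells (2500/well) in complete medium were treated with compounds for 24 hr at 37 C, then intracellular ATP was measured by CellTiter-Glo luminescence. AC50 values came from Hill-equation fits of concentration-response data.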
The nature of experiment [4]: Cell Viability - LYMP1-002 - Assay at 24 hr (AID 993). Further: on the % scale 0 is the no-effect control and ±100 the full control effect. A digest of the protocol:
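Human lymphoblastoid LYMP1-002 cells, 2500/well in complete medium, were treated with compounds for 24 h at 37 C; intracellular ATP was read by CellTiter-Glo luminescence. AC50 values came from Hill-equation fits of qHTS concentration-response data.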

Experiment [5] addresses Peroxisome proliferator-activated receptor gamma (Homo sapiens) (UniProt P37231). Put plainly: qHTS assay for small molecule agonists of peroxisome proliferator-activated receptor gamma signaling (AID 588536; active means well fitted curve in the direction sought with a large enough effect in the signal ratio, with a control signal flat, not every such curve was filed as active; the % refers to the signal ratio;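 further: 0% = DMSO basal wells and 100% = rosiglitazone at 2 µM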). A digest of the protocol: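 Test agents, titrated, stimulated HEK293 UAS-bla cells overnight (16 h, 37 C). Substrate CCF4 was then added for two hours at room temperature before fluorescence reading.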

The target in experiment [6] is Thyroid hormone receptor beta (Homo sapiens) (UniProt P10828). Put plainly: qHTS assay for small molecule agonists of thyroid hormone receptor beta signaling (AID 588545; calls by dose curve;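 further: 0% = DMSO only and 100% = 10 nM T3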). A digest of the protocol:
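Efficacy and EC50 values derive from Hill fits of qHTS titration data, normalized to 10 nM T3 and DMSO-only wells. HEK 293 reporter cells were stimulated for 18 hrs at 37 C, with beta-lactamase activity measured by CCF4 fluorescence.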

Experiment [7] shares this target. Put plainly: qHTS assay for small molecule antagonists of thyroid hormone receptor beta signaling (AID 588547; active means well fitted inhibition curve with a large enough effect in the signal ratio, with a control signal flat, not every such curve was filed as active; the % refers to the signal ratio;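 further: cells stimulated with 0.4 nM T3 agonist during compound exposure; series mostly up to about 77 µM; on the % scale 0 is the no-effect control and ±100 the full control effect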). Particulars: TR-UAS-bla HEK293, beta-lactamase ratio, antagonist mode, 18 h. A digest of the protocol: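 TR-UAS-bla GripTite HEK293 cells in 2% charcoal/dextran FBS medium; compounds 0.59 nM to 92 uM with T3 at 0.4nM final, 18 h at 37 C. Beta-lactamase read by CCF4 fluorescence (460/530 nm); Hill fits gave IC50 and efficacy.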

The target of experiment [8] is Voltage-gated inwardly rectifying potassium channel KCNH2 (Homo sapiens) (UniProt Q12809). Nature of the experiment: qHTS Assay for Small Molecule Inhibitors of the Human hERG Channel Activity (AID 588834).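 Further: top concentration of the series differs between compounds; on the % scale 0 is the no-effect control and ±100 the full control effect; lower thallium flux fluorescence means stronger hERG block; nearly all actives have a fitted effect of over 50% in size.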 A digest of the protocol:
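Blockade is seen as reduced FluxOR thallium-flux fluorescence in U2OS cells expressing hERG from a BacMam construct, in Opti-MEM with 2% FCS. Concentration-response data fitted to the Hill equation for AC50.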

The nature of experiment [9]: qHTS assay for small molecule activators of the p53 signaling pathway (AID 651743; active means well fitted activation curve with a large enough effect in the signal ratio, not every such curve was filed as active; the % refers to the signal ratio; further: series mostly up to about 92 µM; % of control where 0% means no effect). Conditions: HCT-116 p53RE-bla, beta-lactamase FRET ratio, 16 h; activation: stronger effect = higher value. A digest of the protocol:
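HCT-116 p53RE-bla, 4,000 cells/well; 5 h settle; cpd/DMSO 16 h, 37 C; LiveBLAzer B/G 2 h RT; fluorescence intensity.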

Experiment [10] addresses Tumor necrosis factor (Homo sapiens) (UniProt P01375). Nature of the experiment: qHTS assay to identify small molecules that stimulate Tumor Necrosis Factor-alpha (TNF-alpha) secretion (AID 651757; active means well fitted curve in the direction sought with a large enough effect in the signal ratio; the % refers to the signal ratio; further: 0% is about no effect). A digest of the protocol:
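THP-1 cells were exposed to compounds for 17 hrs at 37 C, after which secreted TNF-alpha was measured by homogeneous HTRF (TR-FRET) using cryptate- and XL665-labeled anti-TNF-alpha antibodies, read after 3 hr at room temperature.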

Experiment [11] can be described thus: qHTS assay for environmental chemicals that activate the Aryl hydrocarbon Receptor (AhR) signaling pathway (AID 651777). Further: % of control where 0% means no effect; nearly all actives have a fitted effect of over 15% in size. Particulars: 1A2-DRE human hepatoma cells, luciferase, 24 h; activation: stronger effect = higher value. A digest of the protocol: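 Stable CYP1A2 promoter/DRE-luciferase human hepatoma line treated 24 hr; One-Glo luminescence, 30 min RT.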
A short description of experiment [12]: qHTS assay for small molecule agonists of the antioxidant response element (ARE) signaling pathway measured by Nrf2-dependant transcriptional activity (AID 720636; active means well fitted curve in the direction sought with a large enough effect in the repeat runs; an effect the other way counts as inactive or inconclusive;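 further: HepG2 cells with an ARE-driven luciferase reporter; % of control where 0% means no effect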). A digest of the protocol: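 Reporter gene assay, HepG2 ARE-luc: 16 hr compound, 37 C, 5% CO2; read-out luciferase luminescence.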
Experiment [13] in a line: qHTS assay for small molecule antagonists of the retinoid-related orphan receptor gamma (ROR-gamma) signaling pathway - cell viability counter screen (AID 720652; active means well fitted curve in the direction sought with a large enough effect in the repeat runs; an effect the other way counts as inactive or inconclusive;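 further: CHO reporter cells with doxycycline-induced ROR-gamma expression; series mostly up to about 92 µM; compound exposure lasted 16 hr before ATP read; on the % scale 0 is the no-effect control and ±100 the full control effect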). A digest of the protocol:
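Counter screen in CHO cells carrying TET-inducible ROR-gamma and an ROR response element-luciferase reporter; cells plated 5 hr, compound pinned, doxycycline added, then 16 hr at 37 C. Viability read as intracellular ATP by CellTiter-Glo luminescence.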

Experiment [14] concerns the target Nuclear receptor subfamily 1 group I member 2 (Rattus norvegicus) (UniProt Q9R1A7). Put plainly: qHTS assay for small molecule activators of the rat pregnane X receptor (rPXR) signaling pathway (AID 651751; call rule not given here; further: 0% is about no effect). Conditions: rPXR reporter cells, luciferase (One-Glo), 24 h.
Experiment [15] in a line: qHTS assay for small molecule activators of the human pregnane X receptor (PXR) signaling pathway (AID 720659; call rule not given here; further: 0% is about no effect).
Experiment [16] is described as follows: MultiTox-Fluor Cytotoxicity Assay - LYMP1-001 - Live Cells (AID 947).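 Further: 0% = DMSO only and full inhibition = tetraoctylammonium bromide control.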
The nature of experiment [17]: qHTS assay for small molecule agonists of retinoid X receptor alpha signaling (AID 588544; calls by dose curve;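 on activation: 0% = DMSO basal wells and 100% = reference agonist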). Particulars: HEK293T RXRa-UAS-bla, beta-lactamase reporter, 18 h; 530 nm emission.
The target in experiment [18] is Retinoic acid receptor RXR-alpha (Homo sapiens) (UniProt P19793). Described as above.
Experiment [19] is described as follows: qHTS assay for small molecule disruptors of the mitochondrial membrane potential - 1 hr assay (AID 651754; calls by dose curve; further: on the % scale 0 is the no-effect control and ±100 the full control effect; nearly all actives have a fitted effect of over 35% in size). A digest of the protocol:
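HepG2 cells, attached overnight at 37C, were exposed to compound or DMSO vehicle for 1 hr at 37C, 5% CO2, then stained with Mito-MPS dye for 30 min. Red aggregate versus green monomer fluorescence reports membrane potential.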

Experiment [20] can be described thus: qHTS assay for small molecule disruptors of the mitochondrial membrane potential - 5 hr assay (AID 651755; calls by dose curve; further: on the % scale 0 is the no-effect control and ±100 the full control effect; nearly all actives have a fitted effect of over 40% in size). A digest of the protocol:
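HepG2 cells (2,000/well), attached overnight, exposed to compound 5 hr at 37C, then Mito-MPS dye 30 min. Fluorescence read for monomers (490/535 nm) and aggregates (540/590 nm).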

Nuclear receptor subfamily 1 group I member 2 (Rattus norvegicus), sequence (Q9R1A7 whole entry, looked up): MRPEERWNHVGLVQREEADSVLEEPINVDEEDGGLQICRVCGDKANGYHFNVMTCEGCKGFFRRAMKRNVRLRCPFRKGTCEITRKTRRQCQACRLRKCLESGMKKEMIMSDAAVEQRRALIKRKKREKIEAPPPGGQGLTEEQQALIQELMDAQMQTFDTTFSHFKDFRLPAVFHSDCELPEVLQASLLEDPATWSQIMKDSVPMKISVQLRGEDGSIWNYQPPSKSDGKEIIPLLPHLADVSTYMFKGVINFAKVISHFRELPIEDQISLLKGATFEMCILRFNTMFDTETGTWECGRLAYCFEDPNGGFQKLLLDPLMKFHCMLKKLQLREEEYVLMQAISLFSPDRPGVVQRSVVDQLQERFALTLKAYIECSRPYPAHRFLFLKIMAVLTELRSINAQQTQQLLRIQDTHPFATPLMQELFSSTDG
Peroxisome proliferator-activated receptor gamma (Homo sapiens), sequence (P37231 whole entry, looked up): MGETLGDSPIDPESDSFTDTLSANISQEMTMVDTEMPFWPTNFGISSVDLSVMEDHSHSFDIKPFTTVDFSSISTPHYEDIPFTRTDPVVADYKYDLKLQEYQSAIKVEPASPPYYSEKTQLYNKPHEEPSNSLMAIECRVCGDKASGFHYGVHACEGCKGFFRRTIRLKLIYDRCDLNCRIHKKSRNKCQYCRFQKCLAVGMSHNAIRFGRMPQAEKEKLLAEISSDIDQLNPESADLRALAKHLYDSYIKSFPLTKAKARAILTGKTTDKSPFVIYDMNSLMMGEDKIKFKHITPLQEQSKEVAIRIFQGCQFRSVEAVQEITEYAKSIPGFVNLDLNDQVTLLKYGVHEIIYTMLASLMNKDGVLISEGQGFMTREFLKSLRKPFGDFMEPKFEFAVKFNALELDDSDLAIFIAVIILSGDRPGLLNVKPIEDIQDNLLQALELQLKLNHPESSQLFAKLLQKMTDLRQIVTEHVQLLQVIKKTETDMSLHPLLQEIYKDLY
Voltage-gated inwardly rectifying potassium channel KCNH2 (Homo sapiens), sequence (Q12809 whole entry, looked up): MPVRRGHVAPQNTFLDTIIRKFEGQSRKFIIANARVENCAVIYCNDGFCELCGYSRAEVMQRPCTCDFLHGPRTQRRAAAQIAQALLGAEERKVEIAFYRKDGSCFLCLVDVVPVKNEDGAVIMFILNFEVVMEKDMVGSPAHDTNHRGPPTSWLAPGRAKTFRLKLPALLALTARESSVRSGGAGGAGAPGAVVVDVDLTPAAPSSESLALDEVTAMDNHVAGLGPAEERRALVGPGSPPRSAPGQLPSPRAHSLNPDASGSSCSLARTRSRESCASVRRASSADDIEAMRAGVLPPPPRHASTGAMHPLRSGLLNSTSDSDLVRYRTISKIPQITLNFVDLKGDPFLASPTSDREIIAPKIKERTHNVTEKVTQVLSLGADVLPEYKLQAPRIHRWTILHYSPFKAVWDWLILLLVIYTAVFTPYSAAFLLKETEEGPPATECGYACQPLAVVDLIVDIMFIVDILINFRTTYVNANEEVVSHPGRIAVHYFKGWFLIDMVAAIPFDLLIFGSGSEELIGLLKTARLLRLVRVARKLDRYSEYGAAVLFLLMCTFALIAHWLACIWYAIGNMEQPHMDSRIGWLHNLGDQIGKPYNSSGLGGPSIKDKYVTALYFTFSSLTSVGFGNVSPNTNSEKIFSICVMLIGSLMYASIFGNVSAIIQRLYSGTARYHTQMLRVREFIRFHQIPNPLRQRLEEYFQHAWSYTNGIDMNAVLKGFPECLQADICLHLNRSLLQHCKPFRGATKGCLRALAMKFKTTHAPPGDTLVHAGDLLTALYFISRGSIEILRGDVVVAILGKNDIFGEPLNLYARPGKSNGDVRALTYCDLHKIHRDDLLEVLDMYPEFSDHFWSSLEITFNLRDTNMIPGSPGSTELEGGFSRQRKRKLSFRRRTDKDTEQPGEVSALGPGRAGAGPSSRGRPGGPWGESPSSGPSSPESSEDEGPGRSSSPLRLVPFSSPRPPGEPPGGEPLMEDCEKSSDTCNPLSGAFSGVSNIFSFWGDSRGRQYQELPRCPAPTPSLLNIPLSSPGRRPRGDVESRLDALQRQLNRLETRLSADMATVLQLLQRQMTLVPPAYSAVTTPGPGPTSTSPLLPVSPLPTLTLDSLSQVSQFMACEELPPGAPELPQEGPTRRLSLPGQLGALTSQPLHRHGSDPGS
Retinoic acid receptor RXR-alpha (Homo sapiens), sequence (P19793 whole entry, looked up): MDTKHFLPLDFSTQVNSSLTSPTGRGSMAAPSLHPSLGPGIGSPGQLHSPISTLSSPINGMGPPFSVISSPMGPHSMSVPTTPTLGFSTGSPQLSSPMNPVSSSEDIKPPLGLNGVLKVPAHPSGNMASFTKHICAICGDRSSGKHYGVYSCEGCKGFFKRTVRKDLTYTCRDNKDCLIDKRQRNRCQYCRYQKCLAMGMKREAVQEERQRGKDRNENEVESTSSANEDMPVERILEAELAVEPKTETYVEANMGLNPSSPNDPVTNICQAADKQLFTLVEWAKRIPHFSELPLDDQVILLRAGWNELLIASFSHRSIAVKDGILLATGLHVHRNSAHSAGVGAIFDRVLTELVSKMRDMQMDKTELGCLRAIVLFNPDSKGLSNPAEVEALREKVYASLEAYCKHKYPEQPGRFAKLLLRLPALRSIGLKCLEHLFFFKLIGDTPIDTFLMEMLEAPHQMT
Tumor necrosis factor (Homo sapiens), sequence (P01375 whole entry, looked up): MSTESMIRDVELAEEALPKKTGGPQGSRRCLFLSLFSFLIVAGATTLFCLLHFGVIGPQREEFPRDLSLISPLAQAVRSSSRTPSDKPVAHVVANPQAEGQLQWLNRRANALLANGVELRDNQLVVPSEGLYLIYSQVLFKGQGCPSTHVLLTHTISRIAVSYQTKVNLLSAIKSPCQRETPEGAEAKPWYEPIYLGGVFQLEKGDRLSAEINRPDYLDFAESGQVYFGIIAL
Thyroid hormone receptor beta (Homo sapiens), sequence (P10828 whole entry, looked up): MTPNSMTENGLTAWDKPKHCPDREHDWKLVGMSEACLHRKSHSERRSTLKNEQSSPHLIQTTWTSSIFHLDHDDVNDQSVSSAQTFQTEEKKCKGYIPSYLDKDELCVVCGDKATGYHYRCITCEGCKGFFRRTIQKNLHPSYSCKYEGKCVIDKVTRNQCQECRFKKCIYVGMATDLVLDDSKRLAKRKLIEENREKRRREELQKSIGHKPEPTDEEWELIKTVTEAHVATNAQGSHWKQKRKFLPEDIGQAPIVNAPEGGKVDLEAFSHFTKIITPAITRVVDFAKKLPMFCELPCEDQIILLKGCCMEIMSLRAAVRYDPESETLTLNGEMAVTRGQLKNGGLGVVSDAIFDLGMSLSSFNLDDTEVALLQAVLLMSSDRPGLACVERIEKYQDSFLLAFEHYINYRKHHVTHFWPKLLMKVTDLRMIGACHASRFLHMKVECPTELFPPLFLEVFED
Cytochrome P450 3A4 (Homo sapiens), sequence (P08684 whole entry, looked up): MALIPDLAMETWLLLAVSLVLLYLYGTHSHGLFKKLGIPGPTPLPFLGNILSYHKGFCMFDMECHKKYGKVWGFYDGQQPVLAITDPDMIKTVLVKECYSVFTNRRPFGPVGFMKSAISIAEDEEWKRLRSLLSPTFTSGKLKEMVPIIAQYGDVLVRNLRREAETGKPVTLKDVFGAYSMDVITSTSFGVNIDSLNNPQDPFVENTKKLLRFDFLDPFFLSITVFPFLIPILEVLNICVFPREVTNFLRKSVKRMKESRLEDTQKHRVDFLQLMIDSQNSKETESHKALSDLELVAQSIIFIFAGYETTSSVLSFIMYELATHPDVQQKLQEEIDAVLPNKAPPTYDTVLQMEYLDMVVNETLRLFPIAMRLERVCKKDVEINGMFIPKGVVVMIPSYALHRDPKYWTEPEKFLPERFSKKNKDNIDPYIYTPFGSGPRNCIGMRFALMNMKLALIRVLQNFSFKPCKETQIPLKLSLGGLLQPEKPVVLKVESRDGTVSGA

Take `CN(C)C=O`: the Potency result in experiment [1], in experiment [2], in [3], in [4], in experiment [8] and in [12] was “inactive” each time. Besides, the Potency entry in experiment [13] is “inactive”. The molecule was called inactive in experiment [5], in experiment [6], in [10] and in experiment [15]. Further, the activity change % (negative = inhibition) in experiment [7] was -4.62% (inactive) and -13.9% (inactive) and 12% (inactive). In addition, the activation in experiment [9] was -4.49% (inactive) and -0.185% (inactive) and 0.579% (inactive); in experiment [11], 0.683% (inactive) and 0.177% (inactive) and 0.0089% (inactive). Further, the max response in experiment [14] is 4.41% (inactive) and 5.29% (inactive) and 1.77% (inactive).

Consider `C=Cc1ccccc1Cl`, for which the Potency result in [1], in [16], in experiment [2], in experiment [3], in experiment [4] and in experiment [8] was “inactive” throughout. Besides, the Potency entry in experiment [19], in experiment [20], in experiment [12] and in [13] was “inactive” in each case. Further, the molecule was classed as inactive in [5], in experiment [18], in experiment [6], in [10] and in [15]. The figures for the max response in experiment [17] and in [14] were -6.66% and 1.05% (inactive), respectively. The activity change % (negative = inhibition) in experiment [7] is 9.88% (inactive). Also, the activation is -0.152% (inactive) in [9] and -0.0962% (inactive) in experiment [11].

Turning to `OCCNCCO`, the Potency result in [1], in experiment [16], in experiment [2], in experiment [3], in experiment [4] and in [8] was “inactive” in each case. Also, the Potency result in experiment [19], in [20], in [12] and in experiment [13] was “inactive” in each case. Moreover, the max response in experiment [17] is -28.3% and -18.3%. In addition, the outcome in experiment [18], in experiment [10] and in experiment [15] was inactive. In addition, the activation in [11] was 1.33% (inactive) and -0.956% (inactive).

For the molecule `O=C(O)c1ccc(O)cc1O`, the Potency entry in experiment [1], in [16], in experiment [2], in experiment [3], in experiment [4] and in experiment [8] was “inactive” each time. Besides, the Potency entry in [19], in experiment [20], in experiment [12] and in experiment [13] was “inactive” each time. For the same molecule, the outcome in [5], in experiment [18], in experiment [6], in [10] and in experiment [15] was inactive. In addition, the max response was -5.03% and -19.7% in [17]; 10.9% (inactive) and 2.3% (inactive) in experiment [14]. In addition, the activity change % (negative = inhibition) in experiment [7] is 0.5% (inactive) and 23.9% (inactive). Further, the activation was -0.261% (inactive) and 0.22% (inactive) in experiment [9]; 0.974% (inactive) and 0.552% (inactive) in experiment [11].

Consider `O=NO`, for which the Potency result in experiment [1], in experiment [16], in [2], in experiment [3], in experiment [4] and in [8] was “inactive” in each case. Further, the Potency result in experiment [19], in [20], in experiment [12] and in [13] was “inactive” each time. In addition, the call in [5], in experiment [18], in experiment [6], in experiment [10] and in experiment [15] was inactive. The max response in experiment [17] is -10.7% and -17.9%; in experiment [14], 3.2% (inactive) and 1.29% (inactive). In addition, the activity change % (negative = inhibition) in experiment [7] was -1.68% (inactive) and 1.18% (inactive). In experiment [11], the activation is -0.432% (inactive) and -1.54% (inactive).

As to `Cc1c(N=C=O)cccc1N=C=O`, the Potency result in [16], in [2], in experiment [3], in experiment [4], in experiment [8] and in experiment [20] was “inactive” in each case. Also, the Potency entry in experiment [12] and in experiment [13] was “inactive” throughout. Further, the molecule was classed as inactive in [5], in [18], in experiment [6], in [10] and in [15]. The max response is -9.85% and -4.8% in [17]; -1.26% (inactive) and -0.744% (inactive) in experiment [14]. Also, in experiment [7], the activity change % (negative = inhibition) is 2.21% (inactive) and -0.0232% (inactive). In addition, the activation in experiment [9] is -0.524% (inactive) and 6.01% (inactive); in experiment [11], 3.08% (inactive) and 0.198% (inactive).
